The source of these data is the supplement of paper PMC13380429.

Structures are written as SMILES.

Test [1] relates to Vero E6 infected with SARS-CoV-2. The test is described as follows: morphology score (similarity to uninfected cells); higher = more like uninfected cells. The note with it: 24 h.
The test system is the same in test [2]. The test is described as follows: SARS-CoV-2 infection rate relative to infected DMSO; higher = more infection, active = 60 or less. Particulars: 24 h.

On to `CCc1c(O)cc(O)c(C(=O)c2ccc(OCCN3CCOCC3)c(OC)c2)c1CC(=O)N(CCOC)CCOC` (10 µM), for which the morphology score in test [1] is -0.0338. The SARS-CoV-2 infection rate in test [2] was 102% (inactive).

Consider `COC(=O)c1cnn(-c2ccc(F)cc2F)c1/C=N/NC(=S)NC(C)(C)C` (10 µM), for which the morphology score in test [1] worked out at 0.433. In test [2], the SARS-CoV-2 infection rate is 74% (inactive).

With `OCCNCCCOc1cccc(Cl)c1Cl` (0.833333 µM), in test [1], the morphology score was 0.093. In addition, the SARS-CoV-2 infection rate in test [2] was 112% (inactive).

As to `CC(C)OC(=O)C1=CN(C(=O)c2ccc(F)c(F)c2)CC(C)(C)c2c1[nH]c1ccccc21` (10 µM), the morphology score in test [1] came out at 0.0521. The SARS-CoV-2 infection rate in test [2] is 100% (inactive).

The molecule `CCc1ccc(/C=C2/SC(=S)NC2=O)cc1` (10 µM) displayed a morphology score in test [1] of 0.0397. The SARS-CoV-2 infection rate in test [2] is 92.5% (inactive).

In the case of `NCC(CC(=O)O)c1ccc(Cl)cc1` (stereo not given) [baclofen] (10 µM), in test [1], the morphology score is 0.138. Besides, the SARS-CoV-2 infection rate in test [2] is 109% (inactive).

In test [1], `CCOC(=O)c1ccc(N(C)c2csc(-c3ccccc3)n2)cc1` [neuropathiazol] (10 µM) gave a morphology score of -0.0531. In addition, the SARS-CoV-2 infection rate in test [2] was 110% (inactive).

In turn, `C#Cc1cncc([C@@H]2CCCN2C)c1` [altinicline] (10 µM) returned a morphology score in test [1] of 0.0585. Besides, the SARS-CoV-2 infection rate in test [2] was 98.5% (inactive).

Regarding `C[C@@H]1CC[C@@]2(NC1)O[C@H]1C[C@H]3[C@@H]4CC=C5C[C@@H](O[C@@H]6O[C@H](CO)[C@@H](O[C@@H]7O[C@@H](C)[C@H](O)[C@@H](O)[C@H]7O)[C@H](O)[C@H]6O[C@@H]6O[C@@H](C)[C@H](O)[C@@H](O)[C@H]6O)CC[C@]5(C)[C@H]4CC[C@]3(C)[C@H]1[C@@H]2C` [solamargine] (0.833333 µM), the morphology score in test [1] was 0.117. Further, the SARS-CoV-2 infection rate in test [2] was 102% (inactive).

`N#Cc1ccnc(N2C(=O)CC[C@H]2C(=O)N(c2cncc(F)c2)[C@H](C(=O)NC2CC(F)(F)C2)c2ccccc2Cl)c1` [ivosidenib] (10 µM) had a morphology score in test [1] of 0.219. The SARS-CoV-2 infection rate in test [2] is 91.5% (inactive).

`O=C(Nc1ccc(C(O)(C(F)(F)F)C(F)(F)F)cc1)c1ccc(C(F)(F)F)cc1` (10 µM) yielded a morphology score in test [1] of 0.265. Also, the SARS-CoV-2 infection rate in test [2] is 85% (inactive).

As to `c1ccc(CNc2ncnc3[nH]cnc23)cc1` [6-benzylaminopurine] (10 µM), in test [1], the morphology score was determined as 0.186. Also, in test [2], the SARS-CoV-2 infection rate is 99% (inactive).

In test [1], `O=C(O)CNC(=O)c1c(O)c2ccccc2n(Cc2ccccc2)c1=O` (10 µM) registered a morphology score of -0.000636. In addition, in test [2], the SARS-CoV-2 infection rate was 102% (inactive).

In test [1], `C[C@@H](c1nc(-c2ccc(C#N)cc2)cs1)[C@](O)(Cn1cncn1)c1cc(F)ccc1F` [isavuconazole] (10 µM) gave a morphology score of -0.116. The SARS-CoV-2 infection rate in test [2] is 113% (inactive).

For the molecule `Cc1ccc(C(=O)C(C)CN2CCCCC2)cc1` (stereo not given) [tolperisone] (10 µM), the morphology score in test [1] stood at 0.383. The SARS-CoV-2 infection rate in test [2] is 83.5% (inactive).

`CCCCCCCCCCCCCCCC[N+](C)(C)CCN(Cc1ccc(OC)cc1)c1ncccn1` [thonzonium] (10 µM): the morphology score in test [1] is -0.372. For the same molecule, in test [2], the SARS-CoV-2 infection rate is 122% (inactive).

`CC#CCn1c(N2CCC[C@@H](N)C2)nc2c1c(=O)n(Cc1nc(C)c3ccccc3n1)c(=O)n2C` [linagliptin] (10 µM) came in with a morphology score in test [1] of -0.0102. Besides, the SARS-CoV-2 infection rate in test [2] is 110% (inactive).

Turning to `CN(C)CCCNC(=O)c1ccc(-c2cc(O)c3ncccc3c2)cc1` (0.833333 µM), the morphology score in test [1] was -0.00508. Besides, in test [2], the SARS-CoV-2 infection rate was 108% (inactive).

In the case of `CCOc1cncc(/C=C/CCNC)c1` (10 µM), the morphology score in test [1] is -0.0406. Further, the SARS-CoV-2 infection rate in test [2] was 108% (inactive).

Turning to `O=C(c1ccc(C(=O)N2CCC(N3CCCC3)CC2)c(Nc2ccccc2)c1)N1CCC(N2CCCC2)CC1` (10 µM), the morphology score in test [1] is -0.0106. The SARS-CoV-2 infection rate in test [2] is 114% (inactive).
